The record followed here is PubChem BioAssay AID1209 (Sanford-Burnham Center for Chemical Genomics, 2008).

Structures are written as SMILES. The whole screen tested about 190,000 compounds, of which about 810 (0.43%) were called active. This excerpt belongs to a sample that is enriched for actives. A number with no mark means an inactive call. Rule as the data show it: active = inhibition above about 50%; inactive = the rest.

Sequence of Mannose-6-phosphate isomerase (Homo sapiens) (P34949 whole entry, looked up): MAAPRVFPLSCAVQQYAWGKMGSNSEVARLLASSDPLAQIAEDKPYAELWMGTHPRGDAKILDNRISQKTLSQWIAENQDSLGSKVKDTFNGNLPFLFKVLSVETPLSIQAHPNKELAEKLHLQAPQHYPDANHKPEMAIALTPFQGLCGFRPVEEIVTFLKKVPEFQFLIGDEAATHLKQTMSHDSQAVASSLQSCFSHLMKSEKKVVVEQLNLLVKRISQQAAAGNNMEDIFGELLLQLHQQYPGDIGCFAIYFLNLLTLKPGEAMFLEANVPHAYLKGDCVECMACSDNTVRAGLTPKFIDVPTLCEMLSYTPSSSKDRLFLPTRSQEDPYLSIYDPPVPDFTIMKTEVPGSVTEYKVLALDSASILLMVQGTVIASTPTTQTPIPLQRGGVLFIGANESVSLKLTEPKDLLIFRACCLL

The assay has as its target Mannose-6-phosphate isomerase (Homo sapiens) (UniProt P34949). In words: inhibitors of human PMI, primary screen, biochemical, fluorescence intensity, coupled assay (AID 1209).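 Also: plate controls were DMSO vehicle for no effect and wells lacking substrate for full effect.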 As to conditions: purified PMI enzyme, at 20 µM, active compounds read high.
`Cn1c(SCC(=O)N2CCc3ccccc32)nnc1-c1ccc(S(=O)(=O)N2CCCC2)cc1`: the inhibition (commonly the change of the read-out against control, counted positive when it falls) was 18.8%.
For the compound `CCN=c1scc(-c2ccco2)n1/N=C/c1ccc(O)cc1`, the inhibition is -4.3%.
For the compound `CC1CCCN(C(=S)SCC(=O)O)C1` (stereo not drawn), the inhibition was 0.8%.
As for `CCOc1ccc(CNc2ccc(N3CCCC3)cc2)cc1`, the inhibition is 85.9% (active).
With `CN(C)S(=O)(=O)c1cccc(NC(=O)c2cc(-c3cccs3)nn2-c2ccccc2)c1`, the inhibition was 2.9%.
The same measure for `Brc1c(NC2=NCCN2)ccc2nccnc12`: 54.4% (active); for `COC(=O)c1c(-c2ccco2)csc1NC(=O)C1CC=CCC1C(=O)O` (stereo not drawn): 51.4% (active).
With `O=C(O)CC1S/C(=N/N=C/c2ccc(-c3ccc(Cl)c([N+](=O)[O-])c3)o2)NC1=O` (stereo not drawn) the figure was -9%; with `CCc1cc(C(=O)NNC(=S)Nc2ccccc2C)cs1`, -8.6%; with `O=c1c2ccccc2sn1-c1nccs1`, 107% (active).
With `Cc1cccc(-n2nnc(C(=O)NCc3ccco3)c2N)c1` the figure was -18.8%.
As to `CC1=NN(c2ccccc2)C(=O)/C1=C/C=C/c1ccccc1`, the inhibition is 3.1%.
On to `Cc1ccc(C)n1-c1ncn[nH]1`, for which the inhibition was 5.2%.
Turning to `COc1ccccc1Sc1ccccc1/C=N/NC(N)=O`, the inhibition is 2.1%.
The same measure for `COC(=O)c1sc2nc3c(cc2c1N)CCCC3`: 14.2%.
For the compound `CCS(=O)(=O)c1ccc(O)c(NC(=O)COc2ccc(OC)cc2)c1`, the inhibition was 9.9%.
With `O=C(OCC(CO)OC(CO)n1ccc(=O)[nH]c1=O)c1ccccc1` (stereo not drawn) the figure was 7.7%; with `O=c1cc(-c2ccc(O)cc2)oc2c([C@@H]3O[C@H](CO)[C@@H](O)[C@H](O)[C@H]3O)c(O)c([C@@H]3O[C@H](CO)[C@@H](O)[C@H](O)[C@H]3O)c(O)c12`, -0.7%; with `Clc1cccc(Cl)c1CNc1ccc(N2CCCC2)cc1`, 87.2% (active).
`CCCn1nnnc1NC(=O)c1cc(Cl)ccc1Cl`: the inhibition was 13.1%.
Regarding `CCOCc1nnc(NC(=O)CSc2ccccc2)s1`, the inhibition is 6.1%.
With `CCN(CC)CCNC(=S)Nc1ccc(F)cc1` the figure was -2.1%.
Consider `COc1ccc(NC(=S)NCC2CCN(c3ccc(OC)cc3)C2)cc1` (stereo not drawn), for which the inhibition is 49.3%.
With `O=C1OC(Nc2ncccn2)c2ccccc21` (stereo not drawn) the figure was 4.9%; with `O=C(N/N=C/c1ccc(N2CCOCC2)o1)c1cccc(F)c1`, -2.7%.
The same measure for `O=C(COc1ccccc1C(=O)N/N=C\c1ccc(O)c(O)c1)N/N=C/c1ccc(O)c(O)c1`: 60.6% (active); for `CCC1N=C(SC)NC(C)=C1C(=O)c1ccccc1` (stereo not drawn): -36.6%; for `N#Cc1cccc2cnccc12`: 9%.
For `CC[n+]1ccc(/C=C2\Sc3ccccc3N2CCCS(=O)(=O)[O-])c2ccccc21`, the inhibition is 8.2%.
Regarding `CCOC(=O)CSc1nc2ccc(S(=O)(=O)N3CCOCC3)cc2[nH]1`, the inhibition was -11.2%.
The same measure for `CN1/C(=C/c2cc[n+](C)c3ccccc23)C=Cc2ccccc21`: 70.7% (active); for `O=C(CSc1nc2cc(Cl)ccc2s1)Nc1cccc(S(=O)(=O)N2CCOCC2)c1`: 15.2%.
The same measure for `COC(=O)C1=C(N)Oc2cc(C)n(C)c(=O)c2C1c1ccc(Cl)cc1` (stereo not drawn): 1.3%.
In the case of `OCc1c(Cl)nc2ccccn12`, the inhibition is -8.7%.
With `CC(C)NC(=O)C1CCN(Cc2cnn(-c3ccccc3)c2-n2cccc2)CC1` the figure was -1.9%; with `COc1ccc2c(c1)CCc1sc(NC(=O)c3ccc(C)cc3)nc1-2`, 19.4%.
With `COc1ccc(-n2c(=S)[nH]c3c(sc(=S)n3-c3ccccc3)c2=O)c(OC)c1` the figure was 62.6% (active).
With `Nc1nonc1-c1noc(N2CCCCC2)n1` the figure was 6%.
On to `CN1C(=O)C(Cl)(Cl)C(=O)c2ccccc21`, for which the inhibition was 77.4% (active).
With `Cc1cc([N+](=O)[O-])cnc1Sc1nccn1C` the figure was -29.4%.
With `COCc1[nH]nc2c1C(c1ccc(OC)c(OC)c1)C(C#N)=C(N)O2` (stereo not drawn) the figure was 2%.
With `Cc1sc(NC(=O)c2cc(-c3ccccc3)nc3ccccc23)c(C(N)=O)c1C` the figure was 17%; with `O=C(N/N=C/c1ccccc1)c1[nH]c2ccc(Br)cc2c1-c1ccccc1`, 15.4%.
With `COc1cc(O)c(C(C)=O)cc1OC`, the inhibition was -15.9%.
With `CCN=c1scc(-c2cccs2)n1/N=C/c1cc(OC)ccc1O` the figure was -5%.
With `CCN(CC)Cc1cc(NC2=NS(=O)(=O)c3ccccc32)ccc1OC(=O)c1ccccc1` the figure was -5.8%.
`Cc1c(N=Nc2ccc(O)cc2)c(=O)n(-c2ccccc2)n1C`: the inhibition is 15.5%.
On to `O=C(Nc1ccc2c(c1)OC1(CCCC1)O2)C1CC1`, for which the inhibition is 0.2%.
Take `Cc1sc(NC(=O)CSc2nnnn2C)c(C#N)c1C`: the inhibition is 4.7%.
As to `Cc1cccc(C)c1NC(=O)C1c2cccc[n+]2CC(=O)N1Cc1cccs1` (stereo not drawn), the inhibition is -7.5%.
With `O=C1SC(SC(=Nc2ccccc2)Nc2ccccc2)C(=O)N1c1ccccc1` (stereo not drawn), the inhibition was -11.6%.
The same measure for `CCOc1ncccc1C(=O)OCC(=O)c1cc(OC)ccc1OC`: -1.1%.
With `Cc1ccc(NCc2ccccc2O)cc1` the figure was 13.8%; with `COc1ccc2sc(C)[n+](C)c2c1`, 84.3% (active).
Regarding `CCC(C(=O)NC1CCCCC1)N(Cc1cccs1)C(=O)c1snc(C(N)=O)c1N` (stereo not drawn), the inhibition is 3.9%.
With `O=C(c1cc(Cl)ccc1[N+](=O)[O-])N1CCc2ccccc2C1` the figure was 7.8%.
`CCC1Oc2ccc(C)cc2N(CC(=O)NCc2ccco2)C1=O` (stereo not drawn): the inhibition was 6.6%.
Turning to `O=C(CCn1c(=S)oc2ccccc21)Nc1cccc(F)c1`, the inhibition is -10.5%.
With `CCCCOc1ccc(-c2c(C(=O)Nc3ccccc3)c(C)[nH]c(=S)c2C#N)cc1` the figure was 13.9%; with `O=S(=O)(/C=C/c1ccccc1)N1CCN(Cc2ccccc2)CC1`, -1.6%.
With `CC(=O)N(NC(=O)c1ccc(C)cc1)C1CC(=O)N(c2ccccc2Cl)C1=O` (stereo not drawn) the figure was -5.8%; with `COc1ccccc1C(=O)Nc1ccc(N2CCCCC2)cc1`, -4.3%; with `Cc1cc(NC(=O)C23CC4CC(C2)CC(n2cnc([N+](=O)[O-])n2)(C4)C3)no1`, 2.7%.
As to `O=C(c1cc(-c2ccco2)on1)N1CCOCC1`, the inhibition was 20.8%.
The same measure for `Cc1ccc2c(c1)sc(C)[n+]2CCCS(=O)(=O)[O-]`: 9.6%; for `COC(=O)c1ccccc1NC(=S)N1CCN(c2ccccn2)CC1`: 7.2%; for `CCOc1ccccc1N1CSC2=C(C#N)C(c3c(OC)ccc4ccccc34)CC(=O)N2C1` (stereo not drawn): 64.9% (active).
Consider `Cc1c(Br)c(C(=O)NCc2cc3cc(Cl)ccc3[nH]2)nn1C`, for which the inhibition is 5.7%.
As for `c1ccc2c(c1)nc(N1CCN(C3CCCCC3)CC1)c1nnnn12`, the inhibition is 4.7%.
For the compound `CC(C)c1ccc(S(=O)(=O)/N=C2/C=C(Sc3ncn[nH]3)C(=O)c3ccccc32)cc1`, the inhibition is 95.1% (active).
The same measure for `COc1cc(C(=S)N2CCN(c3ccccc3Cl)CC2)cc(O)c1O`: 67.5% (active); for `COc1ccc(NC(=O)C2(c3ccccc3)CCCC2)cc1`: 18.9%; for `C/C(=N\NC(=O)c1ccc([N+](=O)[O-])cc1)c1cccc([N+](=O)[O-])c1`: 3.4%.
With `CC[n+]1c(C)sc2cc(OC)ccc21` the figure was 73.9% (active); with `Cc1cnn(C(=O)c2oc3ccccc3c2C)c1`, -1.3%; with `CCCCn1c(SCC(=O)OCC)nc2c1c(=O)[nH]c(=O)n2C`, 3.6%.
The same measure for `COc1cc(C(=S)N2CCCC2)cc(Cl)c1O`: 4.8%.
For `CCOc1ccccc1-c1c2cc(O)c(=O)cc-2oc2cc(O)c(O)cc12`, the inhibition was 46.2%.
Consider `O=C(NNC(=S)Nc1ccc(Cl)cc1)c1cccs1`, for which the inhibition is -1.6%.
The same measure for `CCNS(=O)(=O)c1ccc(NC(=S)NCc2ccco2)cc1`: 35.3%; for `CCC(c1c(C)n(C)n(-c2ccccc2)c1=O)c1c(C)n(C)n(-c2ccccc2)c1=O`: -4.4%; for `CCN(CC)CCOC(=O)c1c(C)oc2ccc(OC)cc12`: -3.8%.
The same measure for `CC(C)(C)c1ccccc1OCCCCCn1ccnc1`: 14%; for `O=C(O)CCC(=O)N1CCN(c2ccc(C(=O)c3ccc(F)cc3)cc2)CC1`: 2.5%.
Turning to `Cc1ccc(S(=O)(=O)N2CCCCC2)cc1NC(=O)Nc1ccc(Cl)cc1Cl`, the inhibition is 13.8%.
With `CC(=O)CC(C)=NCCN=C(C)CC(C)=O` the figure was -3.7%; with `CCNc1nc(OC)nc(SCC(=O)Nc2ccccc2)n1`, 7.3%.
The same measure for `CC1(C)Cc2c(c(N3CCCC3)nc3sc4c(N5CCN(CCO)CC5)ncnc4c23)CO1`: -22.8%; for `CCC(C)C1=CC(=Nc2c(C)n(C)n(-c3ccccc3)c2=O)C=C(C(C)CC)C1=O` (stereo not drawn): 52.2% (active).
As for `CN(C)/C=N/c1ncc(C(=O)c2ccc(Cl)cc2Cl)s1`, the inhibition was -11.6%.
On to `COc1ccc(N=C2SCC(=O)N2Cc2ccccc2)cc1`, for which the inhibition is -10.8%.
The same measure for `Cc1cc(N/N=C\c2ccccc2)nc(-c2ccccc2O)n1`: 17.7%; for `CCn1c(C)nc2cc(C(=O)N/N=C/c3ccccc3C)ccc21`: -4.6%; for `CN(C)S(=O)(=O)c1cccc(N2C(=O)CC3(CCCCC3)CC2=O)c1`: 2%.
With `Cc1ccc(N2C(=O)NC(C(F)(F)F)(C(F)(F)F)C3=C2CC(C)(C)CC3=O)cc1`, the inhibition is 2.1%.
Consider `Cc1c(Br)c([N+](=O)[O-])nn1CC(=O)NCc1ccccn1`, for which the inhibition was 101% (active).
`CCC(c1nnnn1Cc1cccs1)N1CCN(C2CCCC2)CC1` (stereo not drawn): the inhibition is 0%.
With `Cc1cccc(N2C(=O)CC(SC(=Nc3ccccc3)Nc3ccccc3)C2=O)c1` (stereo not drawn), the inhibition was 15.7%.
